Test results as given in PubChem BioAssay (Tox21).
Inconclusive results are not listed. Calls of active or inactive are those of the source. Unless noted, the call rests on the fitted dose curve; in most records, active means well fitted curve in the direction sought with a large enough effect in the repeat runs; inconclusive means weak or mixed curves; inactive means no such curve, though single readings can be large; an effect the other way counts as inactive or inconclusive.

Legend:
[1] = qHTS RealTime-Glo MT Cell Viability Assay in HEK293 cells - 0 hour (AID 1224880); further: top concentration of the series differs between compounds; nearly all actives have a fitted effect of over 45% in size
Procedure, shortened: (§1)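 Luminescence readout at each listed time point; HEK293, 600 cells/well, RealTime-Glo MT reagent added with cells; compounds pinned (23 nL in DMSO) after 5 h at 37 C; continuous culture at 37 C.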

[2] = A CellTox Green Cytotoxicity Assay to monitor cytotoxicity in HEK293 cells - 32 hour (AID 1224881); further: nearly all actives have a fitted effect of over 40% in size
Procedure, shortened: (§2)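 Read-out: fluorescence of a cell-impermeant cyanine dye staining DNA of dead cells, proportional to cytotoxicity. HEK293, 600 cells/well with reagent, compound (23 nL DMSO) added after 5 h; reads at 0, 8, 16, 24, 32, 40 h.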

[3] = A CellTox Green Cytotoxicity Assay to monitor cytotoxicity in HepG2 cells - 0 hour (AID 1224882); further: nearly all actives have a fitted effect of over 35% in size
Procedure, shortened: (§3)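 HepG2, 600 cells/well premixed w/ CellTox Green; 5 h settle, 37 C/5% CO2; pintool cpd add (DMSO); 37 C, 40 h; fluorescence read at 0, 8, 16, 24, 32, 40 h.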

[4] = A CellTox Green Cytotoxicity Assay to monitor cytotoxicity in HepG2 cells - 32 hour (AID 1224883); further: nearly all actives have a fitted effect of over 50% in size
Procedure, shortened: as §3

[5] = A CellTox Green Cytotoxicity Assay to monitor cytotoxicity in HEK293 cells - 8 hour (AID 1224884); further: nearly all actives have a fitted effect of over 35% in size
Procedure, shortened: as §2

[6] = qHTS RealTime-Glo MT Cell Viability Assay in HepG2 cells - 16 hour (AID 1224885); further: nearly all actives have a fitted effect of over 50% in size
Procedure, shortened: (§4)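 Cells + NanoLuc/prosubstrate dispensed (600 cells/well) → 5 h at 37 C/5% CO2 → compounds in DMSO transferred → 40 h incubation at 37 C, luminescence read at 0, 8, 16, 24, 32, 40 h.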

[7] = qHTS RealTime-Glo MT Cell Viability Assay in HEK293 cells - 8 hour (AID 1224887); further: top concentration of the series differs between compounds; nearly all actives have a fitted effect of over 50% in size
Procedure, shortened: as §1

[8] = A CellTox Green Cytotoxicity Assay to monitor cytotoxicity in HEK293 cells - 16 hour (AID 1224888); further: nearly all actives have a fitted effect of over 35% in size
Procedure, shortened: as §2

[9] = qHTS RealTime-Glo MT Cell Viability Assay in HepG2 cells - 0 hour (AID 1224889); further: nearly all actives have a fitted effect of over 50% in size
Procedure, shortened: as §4

[10] = A CellTox Green Cytotoxicity Assay to monitor cytotoxicity in HepG2 cells - 8 hour (AID 1224890); further: nearly all actives have a fitted effect of over 45% in size
Procedure, shortened: as §3

[11] = qHTS assay to identify small molecule antagonists of the estrogen receptor alpha (ER-alpha) signaling pathway using the BG1 cell line in the presence of 0.1 nM 17-beta-estradiol - cell viability counter screen (AID 1259241); further: nearly all actives have a fitted effect of over 40% in size
Procedure, shortened: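 Live-cell protease activity (CellTiter-Fluor fluorescence, 30 min) was read in the same wells after VM7Luc4E2 cells had been exposed to compounds with 0.1 nM 17beta-estradiol for 22 hr at 37C.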

[12] = qHTS assay to identify small molecule antagonists of the androgen receptor (AR) signaling pathway using the MDA cell line in the presence of 0.5 nM R1881 - cell viability counter screen (AID 1259242); further: nearly all actives have a fitted effect of over 45% in size
Procedure, shortened: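 Live-cell protease fluorescence, CellTiter-Fluor, 30 min at 37C. Cells: MDA-kb2, 3,000/well, preincubated 5 hr. Compounds plus 0.5 nM R1881 final, 16 hr, 37C, 0% CO2.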

[13] = biological target: Androgen receptor (Homo sapiens) (UniProt P10275); assay: qHTS assay to identify small molecule antagonists of the androgen receptor (AR) signaling pathway using the MDA cell line in the presence of 0.5 nM R1881 (AID 1259243); further: nearly all actives have a fitted effect of over 50% in size; further: potency means the concentration at half of the fitted maximal effect
Procedure, shortened: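 MDA-kb2, MMTV-luc (AR/GR elements); 3,000 cells/well; cpd + 0.5 nM R1881 final; 16 hr 37C, 0% CO2; ONE-Glo 30 min RT; luminescence.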

[14] = biological target: Estrogen receptor (Homo sapiens) (UniProt P03372); assay: qHTS assay to identify small molecule antagonists of the estrogen receptor alpha (ER-alpha) signaling pathway using the BG1 cell line in the presence of 0.1 nM 17-beta-estradiol (AID 1259244); further: nearly all actives have a fitted effect of over 50% in size
Procedure, shortened: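 Luminescence after ONE-Glo (30 min, room temperature) measured ERE-luciferase activity in VM7Luc4E2 cells treated 22 h with compound and 0.1 nM final 17beta-estradiol as stimulator.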

[15] = qHTS assay to identify small molecule HDAC inhibitors (AID 1259364);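 further: wild-type HCT-116 cells with endogenous class I/II HDAC activity; top concentration of the series differs between compounds; nearly all actives have a fitted effect of over 45% in size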
Procedure, shortened: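 HCT-116 (wild type), 1,500 cells/well, overnight; compound 2 hr 37C 5% CO2; HDAC-Glo I/II reagent 30 min RT; luminescence readout.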

[16] = qHTS assay to identify small molecule HDAC inhibitors - cell viability counter screen (AID 1259365)
Procedure, shortened: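 HCT-116 (wild type), 1,500 cells/well, overnight 37C/5% CO2; compound in DMSO 2hr; CellTiter-Glo 30min RT; luminescence read.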

[17] = qHTS assay to identify small molecule agonists of the sonic hedgehog signaling (Shh) pathway - cell viability counter screen (AID 1259366); further: nearly all actives have a fitted effect of over 50% in size
Procedure, shortened: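 CellTiter-Fluor fluorescence read-out, 1 hr at 37C, added after 23hr compound exposure. Cells: 3T3 Gli1-Luc, an NIH/3T3 clone with stably integrated Gli1-Luc reporter, plated 4hr before compound.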

[18] = qHTS assay to identify small molecule antagonists of the sonic hedgehog signaling (Shh) pathway - cell viability counter screen (AID 1259367); further: nearly all actives have a fitted effect of over 55% in size
Procedure, shortened: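 Fluorescence read-out (CellTiter-Fluor, 1 hr at 37C) taken after 23 hr compound treatment of 3T3 Gli1-Luc cells stimulated with conditioned medium. Cells were seeded at 2,000 per well and pre-incubated 4 hr.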

[19] = qHTS RealTime-Glo MT Cell Viability Assay in HEK293 cells - 24 hour (AID 1224886); further: nearly all actives have a fitted effect of over 50% in size; further: potency means the concentration at half of the fitted maximal effect; on activity change, negative = cytotoxicity: top concentration of the series differs between compounds
Procedure, shortened: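 Tox21 10K qHTS, HEK293, 600 cells/well, RealTime-Glo reagent co-dispensed with cells; 5 h preincubation, compound by pintool, 37 C, luminescence at 0–40 h.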

[20] = qHTS assay to identify small molecule phospholipidosis (PLD) inducers (AID 1259344; active means well fitted curve in the direction sought with a large enough effect; an effect the other way counts as inactive or inconclusive)
Procedure, shortened: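 Read-out is LipidTOX Red fluorescence (ex 595/em 615) imaged in HepG2 cells after 24 h compound exposure at 37 C, with Hoechst nuclear counterstain (ex 352/em 461) allowing per-cell normalisation.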
On the % scale 0 is the no-effect control and ±100 the full control effect.

Sequence of Estrogen receptor (Homo sapiens) (P03372 whole entry, looked up): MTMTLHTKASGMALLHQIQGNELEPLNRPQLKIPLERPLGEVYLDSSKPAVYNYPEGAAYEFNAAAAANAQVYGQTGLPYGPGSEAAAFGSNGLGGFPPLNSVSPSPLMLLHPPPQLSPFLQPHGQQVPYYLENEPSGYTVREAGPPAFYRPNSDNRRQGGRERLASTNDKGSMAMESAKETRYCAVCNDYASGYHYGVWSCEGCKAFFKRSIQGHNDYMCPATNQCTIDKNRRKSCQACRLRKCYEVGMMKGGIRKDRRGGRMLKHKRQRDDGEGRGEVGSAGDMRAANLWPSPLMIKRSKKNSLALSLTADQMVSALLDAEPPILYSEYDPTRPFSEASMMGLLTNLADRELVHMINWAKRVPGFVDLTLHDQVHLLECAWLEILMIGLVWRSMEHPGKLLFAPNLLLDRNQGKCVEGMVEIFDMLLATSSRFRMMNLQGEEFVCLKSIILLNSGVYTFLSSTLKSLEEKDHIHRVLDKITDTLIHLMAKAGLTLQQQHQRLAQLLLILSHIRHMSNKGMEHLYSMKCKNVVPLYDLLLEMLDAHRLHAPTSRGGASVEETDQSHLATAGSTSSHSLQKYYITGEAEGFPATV
Sequence of Androgen receptor (Homo sapiens) (P10275 whole entry, looked up): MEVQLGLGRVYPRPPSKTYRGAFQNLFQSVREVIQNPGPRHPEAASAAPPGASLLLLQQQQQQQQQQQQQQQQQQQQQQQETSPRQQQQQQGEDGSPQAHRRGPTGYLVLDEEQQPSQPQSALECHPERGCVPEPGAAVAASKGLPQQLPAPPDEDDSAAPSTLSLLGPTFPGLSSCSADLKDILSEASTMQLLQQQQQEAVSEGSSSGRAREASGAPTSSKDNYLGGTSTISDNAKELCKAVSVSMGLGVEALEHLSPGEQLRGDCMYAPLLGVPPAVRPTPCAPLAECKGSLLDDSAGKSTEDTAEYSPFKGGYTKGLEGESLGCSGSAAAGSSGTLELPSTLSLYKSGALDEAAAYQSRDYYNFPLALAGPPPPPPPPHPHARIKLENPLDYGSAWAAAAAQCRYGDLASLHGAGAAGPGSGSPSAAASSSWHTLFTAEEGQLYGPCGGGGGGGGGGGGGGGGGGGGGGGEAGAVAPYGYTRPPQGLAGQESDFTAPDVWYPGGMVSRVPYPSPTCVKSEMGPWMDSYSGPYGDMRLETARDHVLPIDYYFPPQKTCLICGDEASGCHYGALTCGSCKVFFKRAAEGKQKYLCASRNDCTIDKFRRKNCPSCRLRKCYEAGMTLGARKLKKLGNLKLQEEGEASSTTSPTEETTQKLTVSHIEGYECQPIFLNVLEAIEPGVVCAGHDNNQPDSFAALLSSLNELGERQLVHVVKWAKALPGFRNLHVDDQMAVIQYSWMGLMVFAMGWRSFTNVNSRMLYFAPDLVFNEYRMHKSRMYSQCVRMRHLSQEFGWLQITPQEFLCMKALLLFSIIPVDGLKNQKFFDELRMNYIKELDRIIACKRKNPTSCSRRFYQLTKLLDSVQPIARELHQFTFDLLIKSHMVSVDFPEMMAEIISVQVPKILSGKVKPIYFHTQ

Cc1ccccc1C(=O)Nc1cccc(OC(C)C)c1
inactive: Potency [1] | Potency [2] | Potency [3] | Potency [4] | Potency [5] | Potency [6] | Potency [7] | Potency [8] | Potency [9] | Potency [10] | Potency [11] | Potency [12] | Potency [13] | Potency [14] | Potency [15] | Potency [16] | Potency [17] | Potency [18]

CC1(C)[C@H](C=C(Cl)Cl)[C@@H]1C(=O)O[C@@H](C#N)c1cccc(Oc2ccccc2)c1
inactive: Potency [1] | Potency [2] | Potency [3] | Potency [4] | Potency [5] | Potency [6] | Potency [19] | Potency [7] | Potency [8] | Potency [9] | Potency [11] | Potency [14] | Potency [15] | Potency [16] | Potency [17]

CCO[C@H]1O[C@@H]2OC3(C)CC[C@H]4[C@H](C)CC[C@@H]([C@H]1C)[C@@]24OO3
inactive: Potency [1] | Potency [2] | Potency [3] | Potency [4] | Potency [5] | Potency [6] | Potency [19] | Potency [7] | Potency [8] | Potency [9] | Potency [11] | Potency [15] | Potency [16] | Potency [17]
active: Potency [13] 10.6 µM

CCOP(=O)(OCC)O/C(=C/Cl)c1ccc(Cl)cc1Cl
active: Potency [19] 24.5 µM
inactive: Potency [1] | Potency [2] | Potency [3] | Potency [4] | Potency [5] | Potency [6] | Potency [8] | Potency [9] | Potency [10] | Potency [11] | outcome [20] | Potency [15] | Potency [16] | Potency [17]

CCC(Cl)CCl (configuration not stated)
inactive: Potency [1] | Potency [2] | Potency [3] | Potency [4] | Potency [5] | Potency [6] | Potency [19] | Potency [7] | Potency [9] | Potency [10] | Potency [11] | Potency [12] | Potency [15] | Potency [16] | Potency [17] | Potency [18]

CO[C@@H]1[C@H](OC(=O)NC(=O)CCl)CC[C@]2(CO2)[C@H]1[C@@]1(C)O[C@@H]1CC=C(C)C
inactive: activity change, negative = cytotoxicity [1] 1.11% [at 15.8 µM] | cytotoxicity increase [2] -3.65% [at 15.8 µM] | cytotoxicity [3] 1.46% [at 15.8 µM] | cytotoxicity increase [4] -1.39% [at 15.8 µM] | cytotoxicity increase [5] -6.32% [at 15.8 µM] | activity change, negative = cytotoxic [6] 1.78% [at 15.8 µM] | activity change, negative = cytotoxicity [19] 14.6% [at 15.8 µM] | activity change, negative = cytotoxicity [7] 6.68% [at 15.8 µM] | activity change [8] -10.6% [at 15.8 µM, hits give high values] | activity change, negative = cytotoxicity [9] 0.756% [at 15.8 µM] | activity change, negative = cytotoxicity [11] -6.95% [at 19 µM] | activity change, negative = inhibition [14] -0.212% [at 19 µM] | activity change, negative = inhibition [15] -1.01% [at 19 µM] | activity change, negative = cytotoxicity [16] 12.9% [at 19 µM] | viability change, negative = cytotoxic [17] -8.47% [at 19 µM] | viability change, negative = cytotoxic [18] -7.4% [at 19 µM]

CCOP(=S)(OCC)SCSCC
inactive: Potency [1] | Potency [2] | Potency [3] | Potency [4] | Potency [5] | Potency [6] | Potency [19] | Potency [7] | Potency [8] | Potency [10] | Potency [11] | Potency [12] | Potency [14] | Potency [15] | Potency [16] | Potency [17] | Potency [18]
